# High-throughput results as filed in PubChem.
# Hits are enriched below; roughly 7.3% of the tested compounds scored in any of these assays.
# Rab9 promoter act: activators of Rab9 promoter; 320,000 tested, 2.8% active; AID 485297; Potency, µM (top dose mostly 9.22 µM), hits mostly activators; Huh7 Rab9 promoter-luciferase reporter, luminescence, 24 h; also: nearly all actives have a fitted effect of over 60% in size
#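 Using Huh7 cells stably transfected with Rab9 promoter–luciferase, compounds were incubated 24 h at 37 °C, 5% CO2; luciferase luminescence was read 10 min after reagent addition.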
# SMN2 splice enh: increases expression of the SMN2 splice variant; Potency, µM (titrated, usually from 46.1 µM), hits mostly activators; HEK293 SMN2-luciferase splicing reporter, luminescence, 30-36 h; 210,000 tested, 2.8% active; also: nearly all actives have a fitted effect of over 55% in size
#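 qHTS luciferase splicing reporter: luminescence rises when SMN2 exon 7 is included in transfected HEK293 cells. Compound exposure lasted 30-36 h at 37C, with 4.5 mM final sodium butyrate as control, followed by a ONE-Glo read.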
# ELG1 genotoxic: inducers of genotoxicity in HEK293T ELG1-luciferase cells | HEK293T ELG1-luciferase reporter, luminescence, 16 h | Potency, µM (series often up to 46 µM), hits mostly activators | 330,000 tested, 1.3% active; also: nearly all actives have a fitted effect of over 60% in size
#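 Genotoxic stress is detected as increased luminescence from luciferase-tagged ELG1 in HEK293T cells, measured with ONE-Glo after a 16 hr treatment at 37 °C.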
# FLuc modulator: inhibits or activates purified firefly luciferase, miR-21 counter-screen. purified FLuc, Km substrates, luminescence inhibition. AID 588342. Potency, µM (doses to about 57.5 µM), usual class: inhibitors. 360,000 tested, 6.9% active; also: nearly all actives have a fitted effect of over 55% in size
# Target sequence (P08659 whole entry, looked up): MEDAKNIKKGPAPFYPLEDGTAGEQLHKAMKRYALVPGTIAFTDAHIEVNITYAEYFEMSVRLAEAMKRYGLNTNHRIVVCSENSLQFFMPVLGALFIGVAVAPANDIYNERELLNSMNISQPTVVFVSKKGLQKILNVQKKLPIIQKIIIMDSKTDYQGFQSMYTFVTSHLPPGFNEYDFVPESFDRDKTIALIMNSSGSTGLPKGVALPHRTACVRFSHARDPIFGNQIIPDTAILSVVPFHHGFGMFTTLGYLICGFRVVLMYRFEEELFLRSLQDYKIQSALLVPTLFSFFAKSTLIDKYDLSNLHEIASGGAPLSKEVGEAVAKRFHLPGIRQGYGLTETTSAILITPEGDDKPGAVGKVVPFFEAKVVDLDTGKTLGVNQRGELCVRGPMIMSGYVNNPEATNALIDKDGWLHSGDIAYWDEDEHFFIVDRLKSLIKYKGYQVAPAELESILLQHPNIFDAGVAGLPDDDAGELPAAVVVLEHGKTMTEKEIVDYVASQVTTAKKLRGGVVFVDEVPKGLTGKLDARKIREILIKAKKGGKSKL
#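 Biochemical qHTS of compounds, final roughly 60 µM downward over six points, against 10 nM purified firefly luciferase using Km concentrations of substrates (10 uM D-luciferin, 10 uM ATP) in Tris acetate pH 7.5 buffer; luminescence output.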
# KinaseGlo FLuc: counter-screen: inhibitors of Kinase-Glo firefly luciferase; Q27757; Potency, µM (top dose mostly 38.3 µM), actives largely listed as inhibitors; AID 1379; Kinase-Glo luciferase, ATP luminescence, 8 min; 200,000 tested, 0.28% active; also: nearly all actives have a fitted effect of over 60% in size
#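 Kinase-Glo luciferase light output from ATP and luciferin was measured with 10 uM ATP, within the enzyme's linear range. Buffer: 50 mM imidazole pH 7.2, 50 mM KCl, 7 mM MgCl2, 0.01% Tween 20, 0.05% BSA; luminescence read after 8 min at ambient temperature.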
# NPC1 promoter act: activates the NPC1 promoter; Huh7 NPC1 promoter luciferase reporter, 24 h; Potency, µM (series often up to 9.22 µM), actives largely listed as activators; 320,000 tested, 2.4% active; also: nearly all actives have a fitted effect of over 60% in size
#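 In 1536-well qHTS, Huh7 cells harboring an NPC1 promoter–luciferase construct received compound for 24 h; activation was quantified by luminescence following luciferase reagent addition.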
# Hits are given with their value; 0 = inactive; ? = inconclusive; - = no result given; [ ] = remark or other dose. Calls follow the shape of the dose curve; as a rule, active = well fitted curve in the direction sought with a large enough effect; inconclusive = small, poorly fitted or top-dose-only effect, or another doubt; inactive = no such curve, though single readings can be large; an effect the other way counts as inactive or inconclusive.
SMILES,Rab9 promoter act,SMN2 splice enh,ELG1 genotoxic,FLuc modulator,KinaseGlo FLuc,NPC1 promoter act
Cc1cc(OCC(=O)O/N=C(\N)Cc2cccs2)ccc1Br,0,0,0,?,0,0
Cc1ccc(C(=O)ONc2ccc(N=NC(=O)c3ccccc3O)cc2)cc1,?,0,?,12µM,0,0
O=S(=O)(Nc1ccc(-c2ccc(N3CCOCC3)nn2)cc1)c1ccc(Cl)c(Cl)c1,0,-,0,23.9µM,-,0
Cc1cc(C)cc(NC(=O)Cn2c(C)cc(C)c(C#N)c2=O)c1,-,-,-,0,-,-
CCS(=O)(=O)N1CC(=O)N(c2ccc(Cl)cc2C)C(C)(C(=O)NC2CCCCC2)C1 (configuration not stated),-,-,-,0,-,-
Cc1cccc(CNC(=O)c2ccc(NC(=O)N3CC(C)Sc4ccccc43)cc2)c1 (configuration not stated),-,0,-,0,-,-
COc1cccc(-c2nnc(-c3ccc(C)o3)o2)c1,0.708µM,2.82µM,?,1.69µM,0,1.12µM
COC(=O)c1ccccc1NC(=O)CSc1nnc2cc(C)c3cc(C)cc(C)c3n12,-,-,-,0,-,-
CC(=O)Nc1nc2cc(N)ccc2s1,0,-,0,0,-,0
CCCNC(=O)Cn1nc(-c2ccc(OC)cc2)c2cnc3ccc(F)cc3c21,-,-,-,0,-,-
CC1=NN(c2cccc(C(=O)O)c2)C(=O)/C1=C\C=C\c1ccco1,0,0,?,2.7µM,0,0
COC(=O)c1sc(NC(=O)c2ccc(C)o2)nc1C,2.8µM,1.6µM,?,5.4µM,6.3µM,?
C(=N\Nc1nc2ccccc2[nH]1)/c1ccccn1,?,-,0,0.34µM,13µM,?
NNC(=O)c1ccc(OCc2nc3ccccc3[nH]2)cc1,-,0[9.22 µM],-,-,0[7.66 µM],-
Cc1nn(S(=O)(=O)c2ccc(F)cc2)c(C)c1S(=O)(=O)N1CCCCCC1,-,-,-,0,-,-
CN(CC(=O)Nc1cccc(F)c1)S(=O)(=O)c1ccc2c(c1)n(C)c(=O)c(=O)n2C,-,0,-,0,-,-
Cc1ccc(-n2c(=O)c3cccnc3n2CC(=O)Nc2ccc(Br)cc2)cc1C,-,0,-,0,-,-
COC(=O)c1ccc(COc2ccccc2/C=N/NC(=O)c2cccnc2)cc1,0,0,0,21µM,0,0
CC(Cc1ccccc1)NC(=O)c1cc2ccccc2o1 (configuration not stated),2.5µM,-,?,?,-,3.2µM
Nc1nnc(N2CCCCC2)s1,0,0,0,0,0,0
O=C(Cc1ccccc1)N(Cc1cccnc1)c1nc2ccc(F)cc2s1,-,-,-,0,-,-
Cc1ccnc(N/N=C/c2ccco2)n1,0,?,?,17µM,0,?
Cc1ccsc1C1NC(=O)c2c(sc3c2CCCC3)N1 (configuration not stated),?,15.8µM,?,16.9µM,0,?
CCCCn1c(/N=C/c2ccc(N(C)C)cc2)nc2ccccc21,0,0,0,1.9µM,0,0
COc1ccc(/C=N/Nc2ccc([N+](=O)[O-])cc2)cc1O,?,-,11.6µM,7.57µM,-,0
SMILES,Rab9 promoter act,SMN2 splice enh,ELG1 genotoxic,FLuc modulator,KinaseGlo FLuc,NPC1 promoter act
Cc1nc2cc(NC(=O)CCS(=O)(=O)c3ccccc3)ccc2s1,1.4µM,10µM,?,9.5µM,0,2µM
CN(CC(=O)Nc1ccccc1Cl)C(=O)CSc1nncs1,0,-,0,0,-,0
Nc1cc(N)nc(SCC(=O)N2CCc3ccccc32)n1,?,?,0,?,0,?
N#Cc1c(/N=C\c2ccc(O)c([N+](=O)[O-])c2)sc2c1CCCC2,?,-,0,?,0,0
O=c1c(Cl)c(N/N=C/c2ccc(Cl)cc2)cnn1-c1ccccc1,0.32µM,0[1.84 µM],0,0,0,0.56µM
COc1ccc(NC(=O)n2ncc3cc(Cl)ccc32)cc1OC,3.55µM,-,?,?,-,?
COc1cc(C2Nc3ccccc3C(=O)N2c2ccccc2)ccc1O (configuration not stated),0,0,?,0,0,0
O=C(Oc1ccc(/C=N/O)cc1)c1ccccc1,?,0,0,12µM,0,0
COCc1nn2c(N)c(C#N)cnc2c1-c1ccccc1,0,0,0,13.5µM,0,0
